# Measurements taken from PubChem BioAssay.
# For some of these results: Results with a measured potency or affinity are listed apart. Calls of active or inactive are those of the source.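 How the source made its calls, unless noted: active means earlier screen potentiator hit that boosts the TRPC4 ion channel at some dose, with a dose response; inactive means no potentiation, no dose response, or not a prior hit.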
# Legend:
# [1] = test system: TRPC4 beta (transient receptor potential cation channel C4), mouse; assay: TRPC4 cation channel opening, retest – cell-based, Fluo4 calcium, HEK293 TRPC4beta/mu-opioid, duplicates, 10 µM, confirmation (AID 2426;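 active means fluorescence ratio normalized to control raised more than 50% in primary screen plus both repeat runs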;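 on activation: percent rise of integrated ratio over buffer wells lacking compound which define 0%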); details: Fluo4 calcium fluorescence, at 10 µM; active compounds read high
# [2] = test system: transient receptor potential cation channel C4 beta (TRPC4), mouse; assay: TRPC4 cation channel opening, second retest – cell-based, second round, Fluo4, HEK293 TRPC4beta/mu-opioid, 1 µM, confirmation (AID 2461;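 active means primary screen active and over 50% activation in each of two duplicate runs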;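 on activation: 0% = wells without test compound as baseline of integrated fluorescence ratio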); details: Fluo4 calcium fluorescence, at 1 µM; active compounds read high
# [3] = test system: TRPC4 (transient receptor potential cation channel C4 beta), mouse; assay: potentiation of DAMGO EC20 TRPC4 response – cell-based, second round, Fluo-4, HEK293 TRPC4beta/mu-opioid, 1 µM, confirmation (AID 2554;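 active means primary screen hit whose fluorescence ratio, in both repeats, exceeds the weak agonist control mean by 3 SD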); details: DAMGO EC20, Fluo-4 calcium flux, at 1 µM; active compounds read high
# [4] = test system: TRPC4 beta (transient receptor potential cation channel C4), mouse; assay: potentiation of DAMGO EC20 TRPC4 response – cell-based, Fluo-4, HEK293 TRPC4beta/mu-opioid, confirmation (AID 2555;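 active means primary screen hit whose calcium fluorescence ratio, in both repeats, exceeds the weak agonist control mean by 3 SD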); details: DAMGO EC20, Fluo-4 calcium flux, at 10 µM; active compounds read high
# [5] = biological target: Short transient receptor potential channel 4 (Mus musculus) (UniProt Q9QUQ5); assay: blockers of DAMGO-evoked TRPC4 calcium flux – cell-based, Fluo4, HEK293 TRPC4beta/mu-opioid, confirmation (AID 2636;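 active means calcium signal cut by more than 3 SD below the full-agonist control yet still positive, in both repeats and the earlier primary screen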); details: at 10 µM; active compounds read high
# [6] = biological target: Short transient receptor potential channel 4 (Mus musculus) (UniProt Q9QUQ5); assay: blockers of DAMGO-evoked TRPC4 calcium flux – cell-based, second round, Fluo4, HEK293 TRPC4beta/mu-opioid, 1 µM, confirmation (AID 2637;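 active means calcium signal ratio cut to more than 3 SD under the fully stimulated control mean yet still positive, in both repeats and the primary screen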); details: at 1 µM; active compounds read high
# [7] = biological target: Short transient receptor potential channel 4 (Mus musculus) (UniProt Q9QUQ5); assay: potentiation of DAMGO-evoked TRPC4 calcium signal – cell-based, HEK293 TRPC4/mu-opioid, Fluo-4 calcium, EC20 DAMGO, dose response (AID 434941);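 further: calcium entry triggered by an EC20 dose of DAMGO at the co-expressed mu-opioid receptor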
# [8] = biological target: Short transient receptor potential channel 4 (Mus musculus) (UniProt Q9QUQ5); assay: block of DAMGO-driven TRPC4 calcium entry – cell-based, HEK293 TRPC4/mu-opioid, Fluo-4 calcium, dose response (AID 434942;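 active means primary screen inhibitor hit that blocks the TRPC4 channel at some tested dose, yielding a dose curve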)
# [9] = biological target: Short transient receptor potential channel 6 (Mus musculus) (UniProt Q61143); assay: TRPC6 blockade by TRPC4 inhibitor hits – cell-based, HEK293, membrane potential dye, duplicate, selectivity assay for TRPC4 inhibitor project, confirmation (AID 434948;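 active means active in primary screen and both duplicates, each dropping signal beyond three positive-control SD with fluorescence still positive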); details: HEK293 TRPC6, membrane potential dye fluorescence, at 10 µM, stimulated with maximal-effect acetylcholine; active compounds read high
# [10] = biological target: Short transient receptor potential channel 6 (Mus musculus) (UniProt Q61143); assay: TRPC6 opening by TRPC4 activator hits – cell-based, HEK293, membrane potential dye, duplicate, selectivity assay for TRPC4 activator project, confirmation (AID 434950;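 active means membrane potential signal rise above negative control mean plus 3 SD in both duplicates, also active in the earlier TRPC4 screen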;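 on activation: 0% = buffer only wells and 100% = acetylcholine maximal-effect wells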); details: HEK293 TRPC6, membrane potential fluorescence, at 10 µM; activation: active compounds read high; outcome: activation
# [11] = biological target: Short transient receptor potential channel 6 (Mus musculus) (UniProt Q61143); assay: positive modulators of mouse TRPC6 channel – HEK293 cells, membrane potential dye, duplicate, selectivity assay for TRPC4 potentiator project, confirmation (AID 434952;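 active means compound raising the membrane signal above positive-control mean plus 3 SD in both repeats, and a primary screen hit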); details: HEK293 TRPC6, membrane potential dye fluorescence, at 10 µM, maximal acetylcholine added after compound; active compounds read high
# [12] = biological target: Short transient receptor potential channel 4 (Mus musculus) (UniProt Q9QUQ5); assay: calcium flux activators in TRPC4/5HT1a cells, counter-screen for TRPC4 activator project, cell-based, second counter screen, HEK293 TRPC4/5HT1a, Fluo-4 (AID 434977;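 active means calcium signal rise above buffer-control mean plus 5 SD in both duplicates, and also a hit in the primary screen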;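 on activation: plate controls were assay buffer for no effect and maximal serotonin response for full effect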); details: Fluo-4 calcium flux, at 10 µM; active compounds read high
# [13] = serotonin-gated TRPC4 signal block – cell-based, second counter screen, HEK293 TRPC4/5HT1a, Fluo-4, counter-screen for TRPC4 inhibitor project, confirmation (AID 434978;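 active means primary screen active whose calcium signal fell more than 3 SD beyond the full-serotonin control mean in both duplicate plates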;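 further: serotonin given first at submaximal then at maximal dose after compound preincubation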); details: Fluo-4 calcium flux, at 10 µM, serotonin added to trigger calcium flux; active compounds read high
# [14] = test system: TRPC4 (mouse), co-expressed with 5HT1a in HEK293; assay: enhancement of serotonin-evoked TRPC4 response – cell-based, second counter screen, HEK293 TRPC4/5HT1a, Fluo-4, counter-screen for TRPC4 potentiator project, confirmation (AID 434979;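 active means signal rise over 3 SD above mean of control wells given weak agonist, in both repeats and first screen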); details: Fluo-4 calcium flux, at 10 µM, serotonin added at its EC20 dose; active compounds read high
# [15] = nonspecific calcium rise without TRPC4 – cell-based, HEK293 mu-opioid receptor line, counter-screen for TRPC4 activator project, confirmation (AID 449723;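 active means hit in primary screen, with calcium signal over 5 SD above buffer well mean in both duplicates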;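 further: counter screen cells carry the mu-opioid receptor alone and lack TRPC4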); details: HEK293 mu-opioid cells, Fluo-4 calcium fluorescence, at 10 µM; active compounds read high
# [16] = nonspecific potentiation of DAMGO calcium response – cell-based, HEK293 mu-opioid receptor line, counter-screen for TRPC4 allosteric potentiator project, confirmation (AID 449724;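 active means calcium signal rise more than 3 SD above the low-dose agonist control mean, in both duplicate plates and the primary screen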;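 further: HEK293 cells carrying mu-opioid receptor only with no TRPC4 channel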); details: HEK293 mu-opioid receptor cells, Fluo-4 calcium flux, at 10 µM, compound added before EC20 DAMGO stimulus; active compounds read high
# Short transient receptor potential channel 6 (Mus musculus), sequence (Q61143 whole entry, looked up): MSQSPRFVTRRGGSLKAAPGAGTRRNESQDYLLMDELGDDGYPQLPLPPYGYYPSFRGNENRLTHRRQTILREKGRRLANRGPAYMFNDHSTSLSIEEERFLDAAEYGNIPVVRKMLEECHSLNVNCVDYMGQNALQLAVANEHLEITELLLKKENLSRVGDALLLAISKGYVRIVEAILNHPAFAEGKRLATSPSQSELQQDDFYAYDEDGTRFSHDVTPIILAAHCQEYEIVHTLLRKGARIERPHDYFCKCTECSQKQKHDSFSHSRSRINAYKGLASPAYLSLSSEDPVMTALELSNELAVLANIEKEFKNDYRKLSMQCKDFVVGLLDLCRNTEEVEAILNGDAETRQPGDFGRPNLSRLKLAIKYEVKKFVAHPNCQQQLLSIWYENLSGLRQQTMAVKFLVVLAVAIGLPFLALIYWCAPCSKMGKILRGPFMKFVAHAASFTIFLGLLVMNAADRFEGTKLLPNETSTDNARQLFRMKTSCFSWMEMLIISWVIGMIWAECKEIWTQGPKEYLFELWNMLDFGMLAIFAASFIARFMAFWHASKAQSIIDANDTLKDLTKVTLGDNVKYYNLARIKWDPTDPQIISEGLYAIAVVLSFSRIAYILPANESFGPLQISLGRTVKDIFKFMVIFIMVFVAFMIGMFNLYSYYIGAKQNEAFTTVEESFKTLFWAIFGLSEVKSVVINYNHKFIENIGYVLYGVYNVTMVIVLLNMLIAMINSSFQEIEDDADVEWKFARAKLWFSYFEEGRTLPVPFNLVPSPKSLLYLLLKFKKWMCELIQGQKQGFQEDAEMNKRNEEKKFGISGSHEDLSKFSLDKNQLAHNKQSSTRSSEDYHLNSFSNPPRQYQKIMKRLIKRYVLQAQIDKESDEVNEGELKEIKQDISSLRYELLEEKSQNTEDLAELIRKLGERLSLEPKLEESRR
# Short transient receptor potential channel 4 (Mus musculus), sequence (Q9QUQ5 whole entry, looked up): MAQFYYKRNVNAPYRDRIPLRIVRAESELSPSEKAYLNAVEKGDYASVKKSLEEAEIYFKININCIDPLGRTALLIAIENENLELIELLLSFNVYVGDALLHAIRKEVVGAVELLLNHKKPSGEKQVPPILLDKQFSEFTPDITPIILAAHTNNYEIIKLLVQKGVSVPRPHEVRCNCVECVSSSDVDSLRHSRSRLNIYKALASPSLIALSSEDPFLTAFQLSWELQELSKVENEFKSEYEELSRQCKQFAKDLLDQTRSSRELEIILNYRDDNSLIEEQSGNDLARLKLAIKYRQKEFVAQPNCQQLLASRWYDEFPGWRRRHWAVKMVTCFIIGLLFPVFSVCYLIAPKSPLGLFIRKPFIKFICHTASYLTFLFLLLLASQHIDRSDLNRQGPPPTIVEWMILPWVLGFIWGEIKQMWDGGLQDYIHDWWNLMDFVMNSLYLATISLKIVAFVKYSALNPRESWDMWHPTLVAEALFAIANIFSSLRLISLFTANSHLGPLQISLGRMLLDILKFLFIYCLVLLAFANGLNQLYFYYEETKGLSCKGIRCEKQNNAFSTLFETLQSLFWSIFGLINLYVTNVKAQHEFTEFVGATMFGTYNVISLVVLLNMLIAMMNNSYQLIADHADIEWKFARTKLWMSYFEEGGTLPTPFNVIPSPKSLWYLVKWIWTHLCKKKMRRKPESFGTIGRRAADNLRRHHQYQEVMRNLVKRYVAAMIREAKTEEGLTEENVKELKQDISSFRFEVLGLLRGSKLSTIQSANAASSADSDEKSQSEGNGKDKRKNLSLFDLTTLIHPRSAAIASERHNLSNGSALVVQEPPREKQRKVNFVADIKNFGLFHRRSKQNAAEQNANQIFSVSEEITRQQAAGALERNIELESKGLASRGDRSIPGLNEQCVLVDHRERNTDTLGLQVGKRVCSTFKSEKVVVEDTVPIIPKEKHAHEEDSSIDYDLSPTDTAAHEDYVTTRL
compound,measurement,setting,value
O=C1S/C(=C\c2ccc(N3CCOCC3)o2)C(=O)N1Cc1c(F)cccc1Cl,outcome,[1],inactive
same,outcome,[2],inactive
same,outcome,[3],inactive
same,outcome,[4],inactive
same,outcome,[5],inactive
same,outcome,[6],inactive
same,outcome,[7],inactive
same,outcome,[8],inactive
same,outcome,[9],inactive
same,activation,[10],280% (active)
same,"potentiation, percent of control",[11],191% (active)
same,outcome,[12],inactive
same,outcome,[13],inactive
same,outcome,[14],inactive
same,outcome,[15],inactive
same,outcome,[16],inactive
Clc1cccc(OCCN2CCNCC2)c1,activation,[1],66% (active)
same,activation,[2],54% (active)
same,outcome,[3],inactive
same,outcome,[4],inactive
same,outcome,[5],inactive
same,outcome,[6],inactive
same,outcome,[7],inactive
same,outcome,[8],inactive
same,outcome,[9],inactive
same,outcome,[10],inactive
same,outcome,[11],inactive
same,activation,[12],31.1% (active)
same,outcome,[13],inactive
same,outcome,[14],inactive
same,outcome,[15],inactive
same,outcome,[16],inactive
CCOC(=O)C1(CC2CC2)CCN(Cc2cnc(-c3ccccc3C)nc2)CC1,outcome,[1],inactive
same,outcome,[2],inactive
same,outcome,[3],inactive
same,outcome,[4],inactive
same,outcome,[5],inactive
same,outcome,[6],inactive
same,outcome,[7],inactive
same,outcome,[8],inactive
same,outcome,[9],inactive
same,activation,[10],59.5% (active)
same,outcome,[11],inactive
same,outcome,[12],inactive
same,outcome,[13],inactive
same,outcome,[14],inactive
same,outcome,[15],inactive
same,outcome,[16],inactive
Cn1c2ccccc2c(=O)c2c(=O)n(C3CCCCC3)c(-c3ccco3)nc21,outcome,[1],inactive
same,outcome,[2],inactive
same,outcome,[3],inactive
same,outcome,[4],inactive
same,outcome,[5],inactive
same,outcome,[6],inactive
same,outcome,[7],inactive
same,outcome,[8],inactive
same,outcome,[9],inactive
same,outcome,[10],inactive
same,outcome,[11],inactive
same,outcome,[12],inactive
same,outcome,[13],inactive
same,outcome,[14],inactive
same,activation,[15],68.6% (active)
same,outcome,[16],inactive
CCc1cccc(C)c1NC(=S)NCC(c1cccnc1)N(C)C (configuration not stated),activation,[1],80% (active)
same,activation,[2],82% (active)
same,outcome,[3],inactive
same,outcome,[4],inactive
same,outcome,[5],inactive
same,outcome,[6],inactive
same,outcome,[7],inactive
same,outcome,[8],inactive
same,outcome,[9],inactive
same,outcome,[10],inactive
same,outcome,[11],inactive
same,outcome,[12],inactive
same,outcome,[13],inactive
same,outcome,[14],inactive
same,outcome,[15],inactive
same,outcome,[16],inactive
Cc1ccccc1C(=O)NNC(=S)NC(=O)c1cccs1,activation,[1],139% (active)
same,outcome,[2],inactive
same,outcome,[3],inactive
same,outcome,[4],inactive
same,outcome,[5],inactive
same,outcome,[6],inactive
same,outcome,[7],inactive
same,outcome,[8],inactive
same,outcome,[9],inactive
same,outcome,[10],inactive
same,outcome,[11],inactive
same,activation,[12],109% (active)
same,outcome,[13],inactive
same,outcome,[14],inactive
same,activation,[15],30.1% (active)
same,outcome,[16],inactive
CCCCN(CC)CCNC(=O)Cn1cc2c(n1)-c1c(oc(C(=O)N3CCCC3)c1C)CC2,activation,[1],65% (active)
same,outcome,[2],inactive
same,outcome,[3],inactive
same,outcome,[4],inactive
same,outcome,[5],inactive
same,outcome,[6],inactive
same,outcome,[7],inactive
same,outcome,[8],inactive
same,outcome,[9],inactive
same,activation,[10],34% (active)
same,outcome,[11],inactive
same,activation,[12],18.6% (active)
same,outcome,[13],inactive
same,outcome,[14],inactive
same,outcome,[15],inactive
same,outcome,[16],inactive
